Most compounds without a hit are left out; they make up all but 4.7% or so of the library.
rCAG RNA binder = molecules binding r(CAG) RNA repeats. r(CAG) RNA repeat, TO-PRO-1 dye displacement fluorescence. inhibition, % at 3 µM. 370,000 tested, 1.3% active. AID 651821;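 active means inhibition above the plate cutoff, the mean of all test compounds on that plate plus 3 SD, cut at about 35% in these data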;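 further: higher means more dye released from RNA so lower well fluorescence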
MPTP inh = permeability transition pore inhibition; isolated mouse mitochondria, Ca2+ swelling absorbance, 30 min; inhibition, % at 10 µM; 360,000 tested, 1.4% active; AID 602449;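 active means inhibition of 50% or more, scaled per plate between neutral and stimulator controls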
Pemphigus Ab inh = inhibitors of pemphigus antibody binding to human desmoglein-3 | P32926 | DSG3-coupled beads, scFv-anti-DSG3-GFP binding, flow cytometry; stronger effect = lower value | binding (percent of control), % at 10 µM | 310,000 tested, 0.48% active;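 active means binding more than 3 SD below its plate's average and above zero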;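 further: hits lower antibody fragment binding to DSG3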
ADAM10 inh = ADAM10 inhibition, QFRET primary screen; O14672; recombinant ADAM10, EDANS/DABCYL FRET peptide cleavage, 3 h; inhibition, % at 7 µM; 370,000 tested, 0.62% active;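 active means inhibition above a per-campaign cutoff equal to the mean of compounds falling between control-based bounds plus 3 SD, cut at about 20% in these data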
proKLK7 act = proKLK7 (human) activation, primary screen | P49862 | 370,000 tested, 0.9% active | purified proKLK7, EDANS-DABCYL substrate fluorescence; 100% is mature enzyme control, 0% vehicle | AID 652039 | activation, % at 7 µM;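 active means activation above the mean of all tested compounds plus 3 SD, computed per campaign excluding outliers beyond control limits, cut at about 13% in these data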
ADAM17 inh = inhibits human ADAM17 | P78536 | recombinant ADAM17, EDANS/DABCYL FRET peptide cleavage | inhibition, % at 6.95 µM | 370,000 tested, 0.83% active | AID 720648;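 active means inhibition above the mean of compounds lying between control limits plus 3 SD, set per campaign, cut at about 8.5% in these data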
Target sequence (P78536 215-824 limits assumed): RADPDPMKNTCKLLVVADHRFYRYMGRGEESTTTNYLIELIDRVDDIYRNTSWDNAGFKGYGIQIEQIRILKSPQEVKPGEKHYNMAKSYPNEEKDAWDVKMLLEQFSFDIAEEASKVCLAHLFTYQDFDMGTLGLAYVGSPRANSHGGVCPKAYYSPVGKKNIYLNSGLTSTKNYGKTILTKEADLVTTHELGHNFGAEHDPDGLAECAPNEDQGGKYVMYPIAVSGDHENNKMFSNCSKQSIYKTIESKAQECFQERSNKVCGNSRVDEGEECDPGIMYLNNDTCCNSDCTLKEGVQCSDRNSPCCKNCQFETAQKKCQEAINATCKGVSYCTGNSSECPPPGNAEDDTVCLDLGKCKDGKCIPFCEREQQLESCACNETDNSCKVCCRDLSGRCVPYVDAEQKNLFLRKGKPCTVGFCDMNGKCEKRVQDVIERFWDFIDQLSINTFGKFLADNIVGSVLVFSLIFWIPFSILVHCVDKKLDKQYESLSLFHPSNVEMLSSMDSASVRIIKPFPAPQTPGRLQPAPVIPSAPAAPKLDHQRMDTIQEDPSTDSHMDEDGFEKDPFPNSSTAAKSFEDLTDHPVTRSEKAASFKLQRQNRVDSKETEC
ADAM10 counter = ADAM10 inhibition, counter-screen for ADAM17 exosite hits; shares compounds with ADAM17 inh; recombinant ADAM10, EDANS/DABCYL FRET peptide cleavage, 3 h; inhibition, % at 6.95 µM; 2,900 tested, 47% active;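 active means mean inhibition over the triplicate runs exceeds the activity threshold set in the earlier primary screen, cut at about 20% in these data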
ADAM17 confirm = confirmation of inhibitors of human ADAM17 | AID 743257 | shares compounds with ADAM17 inh | 2,900 tested, 65% active | inhibition, % at 6.95 µM | recombinant ADAM17, EDANS/DABCYL QFRET peptide cleavage;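 active means mean inhibition across replicates above the hit cutoff set in the primary screen, cut at about 8.5% in these data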
Of the large screens only hits and unclear results are named; the others gave an inactive call (follow-up assays come after a bar, where shown).

COc1ccc2c(c1)[C@H]1[C@H](CO2)[C@H](c2ccccc2)[C@]2(C)C(=O)Nc3cc(F)ccc3C(=O)N12	ADAM17 inh 10.0 | ADAM10 counter inactive | ADAM17 confirm inactive
COC(=O)[C@]12C[C@H](CC(=O)NCc3ccc(OC)c(OC)c3)C(=O)N(Cc3ccc(Cl)cc3Cl)C1=C[C@H](C(C)C)O[C@@H]2C1CC1	none (no result: MPTP inh, Pemphigus Ab inh)
N/C(=N\N=C\c1ccc2c(c1)OCO2)c1nonc1N	ADAM17 inh 9.8 | ADAM10 counter inactive | ADAM17 confirm inactive
O=C(CSc1nc(Nc2ccccc2)nc(N2CCOCC2)n1)Nc1cccc([N+](=O)[O-])c1	ADAM17 inh 10 | ADAM10 counter 38 | ADAM17 confirm 22
COc1cccc(-c2ccc3ncnc(NCc4ccc5c(c4)OCO5)c3c2)c1	ADAM17 inh 11 | ADAM10 counter inactive | ADAM17 confirm inactive
OCC1(Cc2ccc(F)cc2F)CCCN(CCCc2ccccc2)C1 (stereo not given)	none
CN(C(=O)CSc1ncnc2c(-c3cccs3)nsc12)C1CCCCC1	none (no result: MPTP inh, Pemphigus Ab inh)
CCOc1cc(/C=N/NC(=O)c2ccc3c(c2)OCCO3)cc(Br)c1O	ADAM17 inh 23 | ADAM10 counter inactive | ADAM17 confirm inactive
COc1ccccc1NC(=O)c1ccc(Cl)c(S(=O)(=O)N2CCCCC2)c1	ADAM17 inh 10.1 | ADAM10 counter inactive | ADAM17 confirm inactive
COC(=O)[C@]12CCCCC=C1N(Cc1cccc3ccccc13)C(=O)[C@H](CC(=O)NCc1cccc3ccccc13)C2	ADAM17 inh 12 (no result: Pemphigus Ab inh) | ADAM10 counter 23 | ADAM17 confirm 12
O=C(CSc1nnc(NC(=O)c2cccc(F)c2)s1)NCc1ccco1	ADAM17 inh 8.6 | ADAM10 counter inactive | ADAM17 confirm inactive
O=C(CSc1nc2cc(Cl)ccc2s1)Nc1cccc(S(=O)(=O)N2CCOCC2)c1	ADAM17 inh 11 | ADAM10 counter 20 | ADAM17 confirm 10
O=C(Nc1ccncc1)Nc1cccc(Cl)c1Cl	none
O=S1(=O)c2ccccc2-c2c(nnn2Cc2ccccc2)CN1C1CC1	none (no result: MPTP inh, Pemphigus Ab inh)
O=C(Nc1ccccn1)c1cc(-c2ccc(Cl)s2)nc2ccccc12	none
Cc1ccc(CN2CC(=O)N3[C@H]4c5cc(Cl)ccc5OC[C@@H]4[C@H](c4ccccc4)[C@]3(C)C2=O)cc1	ADAM17 inh 9.4 | ADAM10 counter inactive | ADAM17 confirm inactive
Cc1nc(N2CCCCC2)c2c(C)c(C(=O)Nc3ccc4c(c3)OCCO4)sc2n1	ADAM17 inh 9.6 | ADAM10 counter inactive | ADAM17 confirm 11
O=C(NC1CC1)c1ccc2c(c1)C1C3CCC(C3)C1C(c1ccccc1)N2 (stereo not given)	ADAM17 inh 9.6 | ADAM10 counter inactive | ADAM17 confirm 9.4
CCOC(=O)[C@]12CCCCC/C=C\1N(Cc1ccc(OC)cc1)C(=O)[C@H]2CC(=O)N1CCC(c2ccccc2)CC1	ADAM17 inh 9.4 (no result: MPTP inh, Pemphigus Ab inh) | ADAM10 counter inactive | ADAM17 confirm inactive
CCCCCN1CC(O)=C(c2nc3ccccc3[nH]2)C1=N	ADAM17 inh 10 | ADAM10 counter inactive | ADAM17 confirm inactive
CCOc1ccc(N=C2NC(=O)/C(=C/C(=O)OC)S2)cc1	none
CCn1c(CNC(=O)COc2ccc(C(C)C)cc2)nnc1SCC(=O)Nc1cc(F)ccc1C	ADAM17 inh 11.7 | ADAM10 counter inactive | ADAM17 confirm inactive
CC1Sc2ccc(S(=O)(=O)CCC(=O)N(C)Cc3ccccc3)cc2NC1=O (stereo not given)	none
CC(C)(C)C(=O)CSc1nnc(SCc2cccc3ccccc23)s1	none (no result: MPTP inh, Pemphigus Ab inh)
Cc1ccccc1CNC(=O)C(=O)NCC1CCCN1S(=O)(=O)c1cccs1 (stereo not given)	none
CCOC(=O)CSC1=C(C#N)C(c2ccc(F)cc2)C(C(C)=O)=C(C)N1 (stereo not given)	ADAM17 inh 9.9 | ADAM10 counter inactive | ADAM17 confirm inactive
CC(OC(=O)c1ccco1)C(=O)Nc1ccc(C(F)(F)F)cc1 (stereo not given)	none
O=C(NCc1cccs1)c1cccc2c(-c3cccnc3)coc12	none (no result: Pemphigus Ab inh)
O=C(Nc1cccc(S(=O)(=O)NCc2ccco2)c1)c1cc(-c2ccccc2)nc2ccccc12	ADAM17 inh 10 | ADAM10 counter 31 | ADAM17 confirm 17
COc1ccc(Br)cc1/C=N/Nc1cccc(C(=O)O)c1	none
CN1CCN(C(=O)C[C@H]2CC[C@H]3[C@@H](COC[C@@H](O)CN3C(=O)C3CCCC3)O2)CC1	none (no result: Pemphigus Ab inh)
COc1ccc(NC(=O)C2CCN(S(=O)(=O)c3ccc4c(c3)NC(=O)C(C)S4)CC2)cc1 (stereo not given)	none (no result: Pemphigus Ab inh)
CCCC(=O)N1CC2(C)CN(C(=O)CCC)CC(CCC)(C1)C2=O	ADAM17 inh 12 | ADAM10 counter inactive | ADAM17 confirm inactive
Cc1cccc(Nc2ncccc2C(=O)NCc2cccs2)c1C	ADAM17 inh 10.0 (no result: Pemphigus Ab inh) | ADAM10 counter 26.8 | ADAM17 confirm 15.4
C/C(CC(=O)Nc1ccc(Br)cc1)=N\NC(=O)c1cccc(O)c1	ADAM17 inh 10.0 | ADAM10 counter inactive | ADAM17 confirm inactive
C=CCN1C(=O)[C@H](CC(=O)NCCCOCCCC)[C@@]2(C(=O)OCC)CCCC=C12	none (no result: MPTP inh, Pemphigus Ab inh)
CC(=O)Nc1cccc(NC(=O)c2cccc(S(=O)(=O)N3CCN(Cc4ccccc4)CC3)c2)c1	ADAM17 inh 20.0 | ADAM10 counter inactive | ADAM17 confirm 11.9
Cc1ccc(-n2c(-c3ccccc3)c[nH]c2=S)cc1	none
CCN(CC)S(=O)(=O)c1cc(NC(=O)C(C)N2CCc3ccccc32)ccc1C (stereo not given)	ADAM17 inh 10.1 | ADAM10 counter inactive | ADAM17 confirm inactive
O=C(CSc1nnc(SCc2cccc3ccccc23)s1)N/N=C/c1c[nH]c2ccccc12	ADAM17 inh 12.1 | ADAM10 counter inactive | ADAM17 confirm 9.9
CN(C)[C@@H]1CCN(c2ccc3c(c2)O[C@@H]2CCN(C2)S3(=O)=O)C1	none (no result: MPTP inh, Pemphigus Ab inh)
Cc1ccc(C(=O)c2ccccc2C(=O)OCC(=O)Nc2ccc(SC(F)F)cc2)cc1	ADAM17 inh 12.6 | ADAM10 counter 34.9 | ADAM17 confirm 17.6
COC(=O)[C@]12C[C@H](CC(=O)N3CCC(c4ccccc4)CC3)C(=O)N(CCc3ccc(OC)c(OC)c3)C1=C[C@H](C(C)(C)C)O[C@@H]2C	none (no result: MPTP inh, Pemphigus Ab inh)
Cn1ncc2c(=O)[nH]c(N)nc21	none
COc1ccc(-n2cnc3cc(NS(=O)(=O)c4ccc(C)cc4)ccc32)cc1	none (no result: rCAG RNA binder, Pemphigus Ab inh, ADAM10 inh, proKLK7 act, ADAM17 inh)
